# Experiments:
# Test in all cases: DAPPL (digital affinity profiling via proximity ligation, sequencing); 10 mM Tris-HCl pH 7.5, 50 mM NaCl, 1 mM DTT, 4% glycerol, room temperature, 30 min; GST-TFs on glutathione beads, 16-mer random dsDNA library, 0.1% formaldehyde crosslink after washing; high values mean tight binding
# FEV = molecular target: T1, FEV (Homo sapiens, UniProt Q99581 1-238); details: protein: recombinant; tags: N-terminal GST; dsDNA, one strand shown
# T1 sequence: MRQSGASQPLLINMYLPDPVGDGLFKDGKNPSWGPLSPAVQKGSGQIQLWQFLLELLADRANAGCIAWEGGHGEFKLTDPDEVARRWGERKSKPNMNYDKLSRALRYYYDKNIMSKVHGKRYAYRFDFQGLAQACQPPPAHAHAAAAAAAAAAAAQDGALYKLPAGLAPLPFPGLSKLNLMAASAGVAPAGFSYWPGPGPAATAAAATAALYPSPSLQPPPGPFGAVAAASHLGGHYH
# Summary of the method: (§1)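 The binding signal reported is, for every hexamer, its read frequency for a factor over its read frequency for the tag-only sample. Reads came from pools of yeast-expressed, GST-fused human transcription factors on glutathione beads, barcoded with DNA and mixed with that sample, which were incubated with 200 nmole of a random double-stranded 16-mer DNA library in Tris/NaCl/DTT/glycerol buffer at room temperature for 30 min. After washing, the pools were crosslinked with 0.1% formaldehyde, proximity-ligated with BsaI/T4 ligase for 1 h at 37 °C, PCR-amplified and sequenced on an Illumina NextSeq500.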
# ETV5 = ETV5 (Homo sapiens, UniProt P41161 1-510); details: protein: recombinant; tags: N-terminal GST; dsDNA, one strand shown
# Sequence of ETV5 (P41161 whole entry): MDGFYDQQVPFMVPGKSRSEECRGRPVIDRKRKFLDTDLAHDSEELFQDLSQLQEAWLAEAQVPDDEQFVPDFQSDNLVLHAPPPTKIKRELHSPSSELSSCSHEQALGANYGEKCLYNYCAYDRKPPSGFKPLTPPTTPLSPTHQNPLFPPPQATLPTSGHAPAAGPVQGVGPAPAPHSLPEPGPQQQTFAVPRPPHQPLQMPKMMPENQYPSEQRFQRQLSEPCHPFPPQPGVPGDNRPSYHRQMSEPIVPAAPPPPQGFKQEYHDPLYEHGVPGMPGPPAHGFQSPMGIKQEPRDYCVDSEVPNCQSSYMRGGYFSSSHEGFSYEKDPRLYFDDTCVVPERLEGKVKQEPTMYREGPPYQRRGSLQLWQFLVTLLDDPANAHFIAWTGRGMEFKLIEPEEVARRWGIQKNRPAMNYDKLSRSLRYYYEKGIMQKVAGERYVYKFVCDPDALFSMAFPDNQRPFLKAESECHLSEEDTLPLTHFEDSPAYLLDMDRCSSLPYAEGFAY
# Summary of the method: as §1
# HSF1 = HSF1 (Homo sapiens, UniProt Q00613 1-529); details: protein: recombinant; tags: N-terminal GST; chain copies: 3; dsDNA, one strand shown
# Sequence of HSF1 (Q00613 whole entry): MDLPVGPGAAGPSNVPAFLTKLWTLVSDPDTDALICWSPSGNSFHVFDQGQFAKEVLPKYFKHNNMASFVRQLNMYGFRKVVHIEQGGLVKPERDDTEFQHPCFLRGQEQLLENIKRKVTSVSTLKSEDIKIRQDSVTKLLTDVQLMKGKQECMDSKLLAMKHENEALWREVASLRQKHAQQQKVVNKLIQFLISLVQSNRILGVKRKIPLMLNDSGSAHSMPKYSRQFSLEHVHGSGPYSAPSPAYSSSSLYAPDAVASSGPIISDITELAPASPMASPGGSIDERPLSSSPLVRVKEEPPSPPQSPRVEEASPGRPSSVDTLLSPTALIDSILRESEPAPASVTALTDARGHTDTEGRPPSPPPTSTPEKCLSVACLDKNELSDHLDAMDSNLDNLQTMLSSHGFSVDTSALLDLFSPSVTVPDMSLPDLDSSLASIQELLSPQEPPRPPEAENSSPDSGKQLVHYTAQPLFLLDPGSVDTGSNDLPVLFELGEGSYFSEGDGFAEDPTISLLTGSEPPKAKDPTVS
# Summary of the method: as §1
# SPIC = molecular target: T2, SPIC (Homo sapiens, UniProt Q8N5J4 1-248); details: protein: recombinant; tags: N-terminal GST; dsDNA, one strand shown
# T2 sequence: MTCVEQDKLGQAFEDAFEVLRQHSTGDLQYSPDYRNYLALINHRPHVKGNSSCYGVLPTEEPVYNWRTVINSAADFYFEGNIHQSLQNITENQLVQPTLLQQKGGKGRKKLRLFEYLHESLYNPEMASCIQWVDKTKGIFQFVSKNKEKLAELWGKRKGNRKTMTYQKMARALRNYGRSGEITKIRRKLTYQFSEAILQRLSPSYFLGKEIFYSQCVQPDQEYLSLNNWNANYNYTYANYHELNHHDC
# Summary of the method: as §1
# ELF4 = ELF4 (Homo sapiens, UniProt Q99607 1-663); details: protein: recombinant; tags: N-terminal GST; dsDNA, one strand shown
# Sequence of ELF4 (Q99607 whole entry): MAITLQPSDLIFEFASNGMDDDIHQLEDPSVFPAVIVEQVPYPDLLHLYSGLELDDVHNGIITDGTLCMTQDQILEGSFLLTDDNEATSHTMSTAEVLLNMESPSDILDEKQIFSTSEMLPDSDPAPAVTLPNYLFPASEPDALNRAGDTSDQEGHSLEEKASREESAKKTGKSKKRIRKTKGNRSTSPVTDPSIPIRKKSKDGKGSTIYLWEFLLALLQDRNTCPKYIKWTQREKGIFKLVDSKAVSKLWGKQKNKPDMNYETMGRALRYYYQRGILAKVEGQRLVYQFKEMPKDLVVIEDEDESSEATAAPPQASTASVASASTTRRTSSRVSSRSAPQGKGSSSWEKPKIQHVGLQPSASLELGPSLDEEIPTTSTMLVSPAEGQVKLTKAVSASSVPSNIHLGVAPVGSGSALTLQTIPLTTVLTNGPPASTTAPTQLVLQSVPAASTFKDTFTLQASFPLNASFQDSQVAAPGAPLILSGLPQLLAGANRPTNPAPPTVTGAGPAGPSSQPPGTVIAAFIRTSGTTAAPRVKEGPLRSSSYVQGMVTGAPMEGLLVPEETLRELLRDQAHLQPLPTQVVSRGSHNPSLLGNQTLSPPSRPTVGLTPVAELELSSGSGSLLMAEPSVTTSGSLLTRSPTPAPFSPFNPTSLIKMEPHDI
# Summary of the method: as §1
# ELK4 = molecular target: T3, ELK4 (Homo sapiens, UniProt P28324-2 1-405); details: protein: recombinant; tags: N-terminal GST; dsDNA, one strand shown
# T3 sequence: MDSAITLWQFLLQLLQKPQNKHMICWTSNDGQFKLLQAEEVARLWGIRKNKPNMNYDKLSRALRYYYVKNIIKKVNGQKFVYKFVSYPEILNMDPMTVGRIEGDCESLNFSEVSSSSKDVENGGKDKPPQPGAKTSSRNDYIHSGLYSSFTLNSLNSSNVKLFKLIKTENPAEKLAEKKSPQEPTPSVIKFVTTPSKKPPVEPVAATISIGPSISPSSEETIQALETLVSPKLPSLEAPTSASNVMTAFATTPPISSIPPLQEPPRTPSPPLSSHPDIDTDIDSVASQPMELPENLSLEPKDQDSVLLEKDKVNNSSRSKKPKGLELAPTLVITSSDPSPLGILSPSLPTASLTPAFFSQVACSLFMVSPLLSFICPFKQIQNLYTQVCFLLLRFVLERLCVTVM
# Summary of the method: as §1
# ETV2 = molecular target: T4, ETV2 (Homo sapiens, UniProt O00321 1-342); details: protein: recombinant; tags: N-terminal GST; dsDNA, one strand shown
# T4 sequence: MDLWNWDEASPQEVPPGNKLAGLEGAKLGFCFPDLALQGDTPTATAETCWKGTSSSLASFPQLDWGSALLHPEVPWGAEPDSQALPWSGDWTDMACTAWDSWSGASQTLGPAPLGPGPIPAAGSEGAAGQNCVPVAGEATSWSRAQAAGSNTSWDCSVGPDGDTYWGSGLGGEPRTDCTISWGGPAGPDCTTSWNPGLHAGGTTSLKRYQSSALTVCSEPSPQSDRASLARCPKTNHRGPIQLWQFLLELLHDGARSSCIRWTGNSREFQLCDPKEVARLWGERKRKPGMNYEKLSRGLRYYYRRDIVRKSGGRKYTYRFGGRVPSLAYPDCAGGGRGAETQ
# Summary of the method: as §1
# CRX = CRX (Homo sapiens, UniProt O43186 1-299); details: protein: recombinant; tags: N-terminal GST; dsDNA, one strand shown
# Sequence of CRX (O43186 whole entry): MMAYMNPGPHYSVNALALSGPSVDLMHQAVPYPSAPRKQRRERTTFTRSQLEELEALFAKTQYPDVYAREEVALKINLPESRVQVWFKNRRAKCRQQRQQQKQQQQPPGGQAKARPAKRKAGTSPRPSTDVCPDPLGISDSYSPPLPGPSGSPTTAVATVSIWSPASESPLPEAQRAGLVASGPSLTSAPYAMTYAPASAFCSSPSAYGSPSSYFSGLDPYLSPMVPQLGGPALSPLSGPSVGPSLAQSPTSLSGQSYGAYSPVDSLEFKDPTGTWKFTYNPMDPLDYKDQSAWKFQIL
# Summary of the method: as §1
# ETV1 = ETV1 (Homo sapiens, UniProt P50549 1-477); details: protein: recombinant; tags: N-terminal GST; dsDNA, one strand shown
# Sequence of ETV1 (P50549 whole entry): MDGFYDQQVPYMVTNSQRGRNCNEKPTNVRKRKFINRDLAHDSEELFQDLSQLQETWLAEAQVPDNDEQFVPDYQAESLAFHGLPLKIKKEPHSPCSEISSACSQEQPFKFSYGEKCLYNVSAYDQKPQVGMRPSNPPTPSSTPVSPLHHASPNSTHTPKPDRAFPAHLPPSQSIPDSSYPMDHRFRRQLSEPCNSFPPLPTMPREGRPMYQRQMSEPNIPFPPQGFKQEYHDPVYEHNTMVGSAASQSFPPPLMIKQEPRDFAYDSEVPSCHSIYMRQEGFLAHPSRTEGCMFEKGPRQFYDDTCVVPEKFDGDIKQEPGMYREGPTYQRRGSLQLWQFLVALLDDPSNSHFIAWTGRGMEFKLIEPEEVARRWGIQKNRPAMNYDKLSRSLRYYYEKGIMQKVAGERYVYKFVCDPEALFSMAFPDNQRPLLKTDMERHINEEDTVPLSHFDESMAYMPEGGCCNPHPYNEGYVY
# Summary of the method: as §1
# ERF = molecular target: T5, ERF (Homo sapiens, UniProt P50548 1-548); details: protein: recombinant; tags: N-terminal GST; dsDNA, one strand shown
# T5 sequence: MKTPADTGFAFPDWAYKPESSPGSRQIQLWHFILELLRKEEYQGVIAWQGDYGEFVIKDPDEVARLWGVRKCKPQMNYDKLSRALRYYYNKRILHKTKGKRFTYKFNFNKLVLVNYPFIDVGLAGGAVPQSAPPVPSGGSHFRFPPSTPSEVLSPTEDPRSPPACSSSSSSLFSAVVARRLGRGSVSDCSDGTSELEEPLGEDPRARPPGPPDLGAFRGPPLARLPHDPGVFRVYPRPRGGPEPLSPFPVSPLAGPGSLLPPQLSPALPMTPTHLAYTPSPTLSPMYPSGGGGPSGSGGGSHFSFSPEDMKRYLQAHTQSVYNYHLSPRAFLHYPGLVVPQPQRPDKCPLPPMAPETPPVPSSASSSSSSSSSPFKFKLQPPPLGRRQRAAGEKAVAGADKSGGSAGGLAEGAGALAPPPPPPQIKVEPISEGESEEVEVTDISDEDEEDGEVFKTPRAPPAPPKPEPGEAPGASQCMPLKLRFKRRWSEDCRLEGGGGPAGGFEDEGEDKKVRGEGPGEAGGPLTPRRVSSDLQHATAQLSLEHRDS
# Summary of the method: as §1
# ETV3L = molecular target: T6, ETV3L (Homo sapiens, UniProt Q6ZN32 1-361); details: protein: recombinant; tags: N-terminal GST; dsDNA, one strand shown
# T6 sequence: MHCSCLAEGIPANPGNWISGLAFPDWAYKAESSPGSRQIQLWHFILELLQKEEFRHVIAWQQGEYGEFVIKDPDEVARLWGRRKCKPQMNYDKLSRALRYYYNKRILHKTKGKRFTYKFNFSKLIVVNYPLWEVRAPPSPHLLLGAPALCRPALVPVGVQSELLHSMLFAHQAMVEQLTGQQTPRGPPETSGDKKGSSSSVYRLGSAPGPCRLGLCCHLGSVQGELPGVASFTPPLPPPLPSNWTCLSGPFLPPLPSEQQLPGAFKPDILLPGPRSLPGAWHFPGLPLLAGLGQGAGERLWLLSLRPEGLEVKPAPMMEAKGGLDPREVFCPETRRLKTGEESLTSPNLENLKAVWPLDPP
# Summary of the method: as §1
# ETS2 = molecular target: T7, ETS2 (Homo sapiens, UniProt P15036 1-469); details: protein: recombinant; tags: N-terminal GST; dsDNA, one strand shown
# T7 sequence: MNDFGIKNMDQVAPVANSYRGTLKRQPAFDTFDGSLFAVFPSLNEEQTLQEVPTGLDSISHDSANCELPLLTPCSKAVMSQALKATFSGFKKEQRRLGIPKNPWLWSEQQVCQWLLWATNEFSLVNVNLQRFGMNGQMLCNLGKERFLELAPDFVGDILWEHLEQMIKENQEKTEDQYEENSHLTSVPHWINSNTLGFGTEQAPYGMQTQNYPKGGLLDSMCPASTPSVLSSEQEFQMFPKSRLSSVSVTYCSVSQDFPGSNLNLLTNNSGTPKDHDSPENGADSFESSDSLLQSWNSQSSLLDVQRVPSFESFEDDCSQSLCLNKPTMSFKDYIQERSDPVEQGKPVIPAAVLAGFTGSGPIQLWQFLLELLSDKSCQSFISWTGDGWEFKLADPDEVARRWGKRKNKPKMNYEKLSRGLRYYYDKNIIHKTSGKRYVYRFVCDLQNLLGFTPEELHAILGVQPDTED
# Summary of the method: as §1
# SPDEF = molecular target: T8, SPDEF (Homo sapiens, UniProt O95238 1-335); details: protein: recombinant; tags: N-terminal GST; dsDNA, one strand shown
# T8 sequence: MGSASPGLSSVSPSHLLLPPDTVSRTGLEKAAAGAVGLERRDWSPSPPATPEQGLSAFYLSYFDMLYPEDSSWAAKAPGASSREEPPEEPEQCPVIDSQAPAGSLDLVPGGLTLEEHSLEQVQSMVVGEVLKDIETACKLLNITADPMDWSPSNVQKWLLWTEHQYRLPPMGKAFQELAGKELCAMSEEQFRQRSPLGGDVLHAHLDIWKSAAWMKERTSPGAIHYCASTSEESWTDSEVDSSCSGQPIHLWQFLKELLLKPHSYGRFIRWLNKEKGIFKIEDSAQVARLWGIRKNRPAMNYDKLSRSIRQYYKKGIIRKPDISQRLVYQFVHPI
# Summary of the method: as §1
# ETV7 = molecular target: T9, ETV7 (Homo sapiens, UniProt Q9Y603 1-341); details: protein: recombinant; tags: N-terminal GST; dsDNA, one strand shown
# T9 sequence: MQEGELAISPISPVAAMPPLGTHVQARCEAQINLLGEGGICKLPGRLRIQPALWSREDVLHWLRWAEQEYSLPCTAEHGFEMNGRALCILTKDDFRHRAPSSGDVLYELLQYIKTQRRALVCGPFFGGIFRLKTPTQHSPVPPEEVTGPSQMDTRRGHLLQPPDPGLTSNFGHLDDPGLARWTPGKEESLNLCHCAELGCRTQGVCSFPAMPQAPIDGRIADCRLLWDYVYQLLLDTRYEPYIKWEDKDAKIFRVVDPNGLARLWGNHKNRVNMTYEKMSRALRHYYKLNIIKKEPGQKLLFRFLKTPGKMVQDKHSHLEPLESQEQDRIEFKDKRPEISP
# Summary of the method: as §1
# ELF5 = molecular target: T10, ELF5 (Homo sapiens, UniProt Q9UKW6-2 1-255); details: protein: recombinant; tags: N-terminal GST; dsDNA, one strand shown
# T10 sequence: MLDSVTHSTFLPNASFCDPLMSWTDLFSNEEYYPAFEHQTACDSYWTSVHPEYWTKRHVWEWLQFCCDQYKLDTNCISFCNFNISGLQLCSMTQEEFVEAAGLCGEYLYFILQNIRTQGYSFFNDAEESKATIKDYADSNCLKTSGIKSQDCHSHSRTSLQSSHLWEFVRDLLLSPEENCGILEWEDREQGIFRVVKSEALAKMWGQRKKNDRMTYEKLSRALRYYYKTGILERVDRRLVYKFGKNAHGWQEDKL
# Summary of the method: as §1
# ETV3 = molecular target: T11, ETV3 (Homo sapiens, UniProt P41162-2 1-143); details: protein: recombinant; tags: N-terminal GST; dsDNA, one strand shown
# T11 sequence: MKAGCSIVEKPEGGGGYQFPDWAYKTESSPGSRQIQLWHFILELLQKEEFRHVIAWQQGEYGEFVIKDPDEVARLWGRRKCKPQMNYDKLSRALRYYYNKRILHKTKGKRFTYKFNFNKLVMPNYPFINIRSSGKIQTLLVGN
# Summary of the method: as §1
# ETV6 = ETV6 (Homo sapiens, UniProt P41212 1-452); details: protein: recombinant; tags: N-terminal GST; dsDNA, one strand shown
# Sequence of ETV6 (P41212 whole entry): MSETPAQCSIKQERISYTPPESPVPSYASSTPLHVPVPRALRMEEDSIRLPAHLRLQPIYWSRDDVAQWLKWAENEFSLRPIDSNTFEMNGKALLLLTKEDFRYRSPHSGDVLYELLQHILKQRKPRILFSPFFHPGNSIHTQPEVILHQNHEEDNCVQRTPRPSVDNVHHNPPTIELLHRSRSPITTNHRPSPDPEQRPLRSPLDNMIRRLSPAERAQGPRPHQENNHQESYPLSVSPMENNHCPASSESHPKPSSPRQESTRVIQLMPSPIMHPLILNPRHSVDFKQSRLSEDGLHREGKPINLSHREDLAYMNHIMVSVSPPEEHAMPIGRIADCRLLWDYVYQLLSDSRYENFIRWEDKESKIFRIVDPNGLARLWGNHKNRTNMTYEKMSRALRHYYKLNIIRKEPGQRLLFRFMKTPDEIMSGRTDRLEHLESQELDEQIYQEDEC
# Summary of the method: as §1
Sequence,binding signal (FEV),binding signal (ETV5),binding signal (HSF1),binding signal (SPIC),binding signal (ELF4),binding signal (ELK4),binding signal (ETV2),binding signal (CRX),binding signal (ETV1),binding signal (ERF),binding signal (ETV3L),binding signal (ETS2),binding signal (SPDEF),binding signal (ETV7),binding signal (ELF5),binding signal (ETV3),binding signal (ETV6)
CGATAA,"1.02 fold enrichment (6-mer frequency, TF over GST control)","1.04 fold enrichment (6-mer frequency, TF over GST control)","1.51 fold enrichment (6-mer frequency, TF over GST control)","1.12 fold enrichment (6-mer frequency, TF over GST control)","1.16 fold enrichment (6-mer frequency, TF over GST control)","1.1 fold enrichment (6-mer frequency, TF over GST control)","1.19 fold enrichment (6-mer frequency, TF over GST control)","1.75 fold enrichment (6-mer frequency, TF over GST control)","1.09 fold enrichment (6-mer frequency, TF over GST control)","1.11 fold enrichment (6-mer frequency, TF over GST control)","1.09 fold enrichment (6-mer frequency, TF over GST control)","1.14 fold enrichment (6-mer frequency, TF over GST control)","1.02 fold enrichment (6-mer frequency, TF over GST control)","1.08 fold enrichment (6-mer frequency, TF over GST control)","1.03 fold enrichment (6-mer frequency, TF over GST control)","1.06 fold enrichment (6-mer frequency, TF over GST control)","1.09 fold enrichment (6-mer frequency, TF over GST control)"
TTGAAC,–,"1.05 fold enrichment (6-mer frequency, TF over GST control)","1.02 fold enrichment (6-mer frequency, TF over GST control)","1.06 fold enrichment (6-mer frequency, TF over GST control)","1.12 fold enrichment (6-mer frequency, TF over GST control)","1.32 fold enrichment (6-mer frequency, TF over GST control)","1.27 fold enrichment (6-mer frequency, TF over GST control)","1.03 fold enrichment (6-mer frequency, TF over GST control)","1.08 fold enrichment (6-mer frequency, TF over GST control)","1.16 fold enrichment (6-mer frequency, TF over GST control)","1.17 fold enrichment (6-mer frequency, TF over GST control)","1.17 fold enrichment (6-mer frequency, TF over GST control)","1.06 fold enrichment (6-mer frequency, TF over GST control)","1.18 fold enrichment (6-mer frequency, TF over GST control)",–,"1.14 fold enrichment (6-mer frequency, TF over GST control)","1.1 fold enrichment (6-mer frequency, TF over GST control)"
